According to ChEMBL document CHEMBL3988442, “University of Dundee, Small-Polar-MMV Screening Library” (2021):
About 900 (1.7%) of roughly 53,000 compounds showed an effect of 50% or more. Only a selection was taken, and strong results are over-represented in it overall.

Each compound was assayed on Mycobacterium tuberculosis (assay: Cornell - Phenotypic assay to identify agents that inhibit growth of Mycobacterium tuberculosis). Conditions: 10 mM as filed; unlikely as a test dose.
Assay type: functional
Set-up: scale not given: direction of the effect not stated beside the values

| SMILES | Percent Effect [%] |
| --- | --- |
| COCC(=O)N1CCc2ncc(Cn3cncn3)n2CC1 | 12.01 |
| Cl.O=S(=O)(N1CCCC1)N1CC[C@H](c2ccccc2)[C@H]2NCCCC[C@H]21 | -130.5 |
| CN(C)Cc1cc(C2CCCCN2S(=O)(=O)c2cccc(Cl)c2)nn1C.Cl (centres undefined) | 9.135 |
| COc1cccc(CC(C)NC(=O)NCc2ccn(C)c2)c1 (centres undefined) | 85.29 |
| CN1CCN(c2nsc(-c3cccnc3)c2C#N)CC1 | -23.91 |
| CC(NC(=O)OC(C)(C)C)c1nnc(S(=O)(=O)Cc2ccc(Cl)cc2)o1 (centres undefined) | 103.3 |
| COc1ccc(CN2C[C@@H]3CC[C@H](C2)N(S(C)(=O)=O)C3)cc1 | -9.044 |
| OCC(CO)N1CCCC(Cc2ccnc(Nc3ccccn3)c2)C1 (centres undefined) | 10.34 |
| O=C1NC2(CCN(CCc3ccccc3)CC2)CC1c1ccccc1 (centres undefined) | 19.15 |
| Cc1nn2c(N3CCC(O)C3)cc(-c3ccccc3)nc2c1C (centres undefined) | 16.78 |
| COc1ccccc1NCc1cscn1.Cl | 16.2 |
| CC(C)COC(=O)N1CC(=O)N(Cc2ccc(Cl)cc2)CC(O)C1 (centres undefined) | -5.11 |
| OCC1(CC2CCCCO2)CCN(c2cnc3ccccc3n2)CC1 (centres undefined) | 107 |
| CC1CCN(c2ccc(C(=O)N3CCCC3c3nncn3C)cn2)CC1 (centres undefined) | -18.06 |
| CCC(C)(CCO)NC(=O)c1ccon1 (centres undefined) | -22.18 |
| COCCN1CC2(CCN(Cc3ccco3)CC2)c2ccccc21 | 57.89 |
| CS(=O)(=O)NCCNCc1ccc(Br)s1.Cl | -4.859 |
| CCc1ccc(C(=O)NCC2CCCN2CC)o1 (centres undefined) | 3.045 |
| O=C(O)C(F)(F)F.O=C(c1c[nH]cn1)N1CCOCC2(C1)CN(c1ccccc1)C(=O)CO2 (centres undefined) | 29.26 |
| O=C(c1ccc[nH]1)N1CCOCC2(C1)CN(c1ccccc1)C(=O)CO2 (centres undefined) | 34.74 |
| CN1C(=O)C2(CC(=O)Nc3[nH]ncc32)c2ccc(F)cc21 (centres undefined) | 10.37 |
| CCC1CN(CCNS(C)(=O)=O)c2ccccc2O1 (centres undefined) | 23.74 |
| c1cncc(O[C@H]2COCCN(C3CCC3)C2)c1 | 18.67 |

| SMILES | Percent Effect [%] |
| --- | --- |
| Cc1cc2nc(C(C)C)cc(N3CCSCC3)n2n1 | -12.34 |
| O=C(Cc1ccon1)Nc1cncc(Br)c1O | 58.04 |
| COCCC(=O)N1C[C@H]2CN(Cc3cccnc3)C(=O)[C@H]2C1.O=C(O)C(F)(F)F | 9.901 |
| Cc1nccc(C2(C)CCCNC2)n1.Cl.Cl (centres undefined) | -29.52 |
| CC(C)=CCN1C[C@@H]2CN(C(=O)c3cnccc3C)C[C@]2(C(=O)O)C1 | 13.3 |
| O=C(NCCc1ccccn1)c1[nH]nc2c1CCCC2 | 20.26 |
| NC(=O)C1CCN(c2nccc(-c3c[nH]nc3C3CCCCC3)n2)CC1 | 12.19 |
| CC(NC(=O)NCCCn1cccn1)c1ccccn1 (centres undefined) | -6.373 |
| COc1cccc([C@@H]2N[C@H](c3nccs3)Cc3ccsc32)c1OC | 50.54 |
| CC(C)CC(=O)N1Cc2ccccc2CC1C(=O)Nc1nncs1 (centres undefined) | 29.19 |
| CCc1cnc(CN(C)C2CCN(Cc3nnc(C4CC4)n3C)C2)o1 (centres undefined) | 31.65 |
| CCN(CC)CCn1c(=O)oc2ccccc21.Cl | 61.39 |
| CC(Cc1ccco1)NS(=O)(=O)N1CCCCC1 (centres undefined) | 35.85 |
| Cn1ncc2c1NC(=O)CC2c1cc(Cl)ccc1F (centres undefined) | 13.85 |
| CN(C)S(=O)(=O)N1CC(c2ccnc(Nc3ccccn3)n2)C1 | 25.46 |
| Cc1cc(NC(=O)CN2CCCC2Cn2nc(C)nc2C)on1 (centres undefined) | 9.67 |
| COCC[C@]1(O)CCN(Cc2nc(C)cs2)C[C@H]1C | -15.54 |
| CCCc1ccc(N2CCN(Cc3nc4ccccc4n3C)CC2)cc1 | -0.4475 |
| Fc1ccccc1-c1cccc(C2CCCN(C3CCOCC3)C2)n1 (centres undefined) | 36.89 |
| CN(C)C(=O)[C@@H]1CCO[C@@H]2CCN(Cc3ccc4c(c3)OCO4)C[C@@H]21.O=C(O)C(F)(F)F | -46.82 |
| O=C(c1cc(-n2cccn2)ccn1)N(CC(F)(F)F)C1CCCC1 | 17.65 |
| CN(Cc1ccc(CCC(C)(C)O)cc1)CC1(CO)CC1 | 3.977 |
| CCOC(=O)[C@]12CCCN(Cc3cccs3)C[C@H]1CN(CCOC)C2.O=C(O)C(F)(F)F.O=C(O)C(F)(F)F | 11.02 |

| SMILES | Percent Effect [%] |
| --- | --- |
| Cc1nc(C)c(C(C)NCc2c(C)nn(C)c2N(C)C)s1 (centres undefined) | 45.94 |
| CCC(C)(C)n1nnnc1C(c1cccs1)N1CCCCC1 (centres undefined) | 33.43 |
| CC(C)N1CCCC(c2cc(C(F)(F)F)nc3nccn23)C1 (centres undefined) | 55.76 |
| CN(C)S(=O)(=O)N1CCCCCC1c1cc(-c2ccc(F)cc2)no1 (centres undefined) | 73.32 |
| CN[C@@H]1CCC[C@@H](Oc2ccccc2Oc2ccc(C)cc2)[C@@H]1O | 74.11 |
| Cc1noc(C)c1C(=O)N[C@@H]1CCC[C@@H](Oc2ccccc2)[C@@H]1O | 50.47 |
| Clc1ccc(C2(CNC3=NCCN3)CC2)cc1.I | -15.81 |
| O=C(C[S+]([O-])Cc1cccc(Cl)c1)NC1CCCC1 (centres undefined) | 37.46 |
| CN1CCN(Cc2cccnc2)C(=O)C12CCN(Cc1ccco1)CC2.O=C(O)C(F)(F)F.O=C(O)C(F)(F)F.O=C(O)C(F)(F)F | 15.2 |
| Cc1cccc(CN2CCC3(CCN(c4ncccn4)CC3)C2=O)c1.O=C(O)C(F)(F)F | 58.32 |
| O=C(c1cncs1)N1CCCC1c1ccn[nH]1 (centres undefined) | 104.4 |
| CO[C@H]1CCN(Cc2nccs2)C[C@@H]1Cc1ccccc1 | 32.3 |
| OC(CN(Cc1ccccc1)Cc1ccncc1)c1cccs1 (centres undefined) | 4.252 |
| C=C/C=c1\c(=C/C)oc2c(NCc3ccccc3)ncnc12 | 8.559 |
| Cc1c(OCC(=O)NCc2ccccc2)c(=O)ccn1C | 2.776 |
| Cc1ncc(-c2ccnc(NCCc3ccc(F)cc3)n2)c(=O)[nH]1 | -5.112 |
| CS(=O)(=O)NCC1CCCN(C(=O)Nc2ccccc2N2CCCC2)C1 (centres undefined) | 12.25 |
| Cc1cccnc1CN(C)C(C(=O)O)c1ccc(-n2cccn2)cc1 (centres undefined) | 103.2 |
| CN(CC(=O)Nc1ccon1)S(=O)(=O)c1cc(Cl)ccc1Cl | -21.56 |
| Cn1ccc(C2CCCCCN2C(=O)c2cccnc2)n1 (centres undefined) | -55.79 |
| O=C(O)C(F)(F)F.O=C(O)C(F)(F)F.c1csc(CN2CCC3(CC2)CCN(CC2CC2)CC3)n1 | -43.47 |
| CN(Cc1ccco1)[C@@H]1CN(C(=O)C2CCOCC2)C[C@@H]2CCCO[C@@H]21.O=C(O)C(F)(F)F | -2.901 |
| CCN(C(=O)c1nc2c(s1)CCCN2c1ccc(C)nn1)C(C)C | 10.96 |
